The campaign covered roughly 410,000 compounds. About 5,100 (1.2%) were called active. Inconclusive results (about 8%) are left out. Calls come from the whole dose curve; tested in HEK293T cells. The list comes from a sample in which actives are over-represented; it also holds similar structures and randomly drawn compounds.
Experiment: High Throughput Screening for Foot and Mouth Disease Virus Antivirals; note: read-out not given here; nearly all actives have a fitted effect of over 45% in size
Conditions: FMDV antiviral cell-based qHTS; series mostly up to 57.9 µM; activity change, negative = inhibition: at the top concentration
% is set by controls: 0 for no effect and ±100 for the full control effect; potency is the fitted concentration of half-maximal effect.

| Structure (SMILES) | activity change, negative = inhibition | Potency |
| --- | --- | --- |
| O=C(COc1ccccc1Cl)Nc1ccc2nc(SCC(=O)N3CCCC3)sc2c1 | – | 31.6 µM (active) |
| CC(=O)Nc1ccc(-c2csc(NC(=O)Nc3ccccc3)n2)cc1 | – | 15.8 µM (active) |
| CN1CCCC1CCO[C@@](C)(c1ccccc1)c1ccc(Cl)cc1 (stereo partly specified) | -12.3% (inactive) | – |
| Cc1cccn2c(=O)c(C(=O)NC(C)c3ccccc3)cnc12 (stereo unspecified) | -0.0366% (inactive) | – |
| COc1ccc(C(=O)N2CCC3(CCCN(C(c4ccccc4)c4ccccc4)C3)CC2)cc1 | 2.28% (inactive) | – |
| CC(=O)N1CCC2(CC1)CCN(c1ccncc1)CC2 | -9.96% (inactive) | – |
| c1ccc2c(Nc3ccncc3)nc(-c3ccc4c(c3)OCO4)nc2c1 | -9.03% (inactive) | – |
| CC(=O)OC1C2CCC3C1(CC(O)[C@@]1(O)[C@@H](CC(O)C1(C)C)[C@]3(C)O)C[C@@]2(C)O (stereo partly specified) | -11.7% (inactive) | – |
| CCOC(=O)c1cc(OC(=O)c2ccccc2Cl)n(-c2ccccc2)n1 | -8.7% (inactive) | – |
| CC(=O)N1CCCc2cc(S(=O)(=O)N3CCC(C(=O)NC4CCCCC4)CC3)ccc21 | -3.68% (inactive) | – |
| Cc1c(C(=O)OC(C)C)sc(NC(=O)c2cccnc2)c1C#N | -17.2% (inactive) | – |
| Cc1nc2cnc(N3CCNCC3)nc2n(Cc2ccc(F)cc2)c1=O | -10.8% (inactive) | – |
| CN1C2CC3CC1C(O3)C2O (stereo unspecified) | 1.94% (inactive) | – |
| CCCS(=O)(=O)c1ncc(Cl)c(C(=O)Nc2scc(-c3ccccc3)c2C(=O)OCC)n1 | – | 25.1 µM (active) |
| O=S(=O)(c1ccccc1)N1CCC2(CC1)CN(Cc1nccs1)C2 | -5.22% (inactive) | – |
| COC(=O)CC1C(C)(C)C(OC(C)=O)C2CC3=C4CC(=O)OC(c5ccoc5)[C@]4(C)CCC3[C@@]1(C)C2=O (stereo partly specified) | -6.11% (inactive) | – |
| CC1(C)C=CC(=O)[C@]2(C)C1CC(=O)[C@]1(C)C2CC[C@@]2(C)C(c3ccoc3)OC(=O)C3OC321 (stereo partly specified) | 5.98% (inactive) | – |
| Cc1cccc(N2CCN(C(=O)c3oc(=O)c4ccccc4c3-c3ccccc3)CC2)c1C | -5.53% (inactive) | – |
| COc1cccc(NC(=S)C(C#N)=C2N(C)c3ccccc3N2C)c1 | 5.09% (inactive) | – |
| O=C(c1cccc(F)c1)N1CCC2(CC1)CCN(c1ccccc1)CC2 | -23.1% (inactive) | – |
| COc1ccc(CCNC(=O)C2CCCN2C(=O)Nc2ccccc2)cc1OC (stereo unspecified) | -5.27% (inactive) | – |
| Cc1ccc(C)c(OCC(=O)Nc2sc3c(c2C#N)CCCC3)c1C | -9.69% (inactive) | – |
| COc1ccccc1C(=O)N[C@@H]1c2ccccc2C2(CCN(C(=O)c3csnn3)CC2)[C@H]1OC | -1.64% (inactive) | – |
| Cc1nn(Cc2ccc(F)cc2)c(C)c1NC(=O)c1noc2c1CCc1ccccc1-2 | – | 31.6 µM (active) |
| NS(=O)(=O)c1ccc(CCNC(=O)c2ccc(Cl)c(S(=O)(=O)N3CCCCCC3)c2)cc1 | – | 14.1 µM (active) |
| O=C(NCCc1ccc(F)cc1)c1ccc(S(=O)(=O)N2CCCCC2)cc1 | -11.9% (inactive) | – |

| Structure (SMILES) | activity change, negative = inhibition | Potency |
| --- | --- | --- |
| N#CCCN(C(=O)COC(=O)c1ccc2c(c1)OCCO2)c1ccccc1 | -0.86% (inactive) | – |
| COc1ccc(C(=O)/C=C/Nc2ccccn2)cc1 | – | 8.91 µM (active) |
| O=C(CSc1nnc(-c2ccco2)n1CC1CCCO1)c1ccccc1 (stereo unspecified) | 7.3% (inactive) | – |
| Cc1cc(-c2ccnc(-n3ncc(C(=O)NC(C)(C)CO)c3C3CC3)n2)c(C)s1 | 6.73% (inactive) | – |
| Cc1cccc(-n2c(SCC(N)=O)nc3c(oc4ccccc43)c2=O)c1 | 0% (inactive) | – |
| Cc1cc(S(=O)(=O)N2CCOCC2)ccc1OCC(=O)N1CCOCC1 | -0.573% (inactive) | – |
| COc1ccc(CNC(=O)CC2Oc3ccc(C)cc3NC2=O)cc1 (stereo unspecified) | -14.7% (inactive) | – |
| c1ccc2c(c1)C(=NC1CCCCC1)NC2=NC1CCCCC1 | – | 15.8 µM (active) |
| CCOC(=O)c1ccc(NC(=O)c2nc(SCc3ccc(F)cc3)ncc2Cl)cc1 | – | inactive |
| CCC1CN(CCNC(=O)c2cccnc2C)Cc2cc(OC)ccc2O1 (stereo unspecified) | 0.27% (inactive) | – |
| CC(C)c1cc(C(=O)N2CCOc3ccc(CN4CCC(Oc5cccnc5)CC4)cc3C2)n[nH]1 | -8.01% (inactive) | – |
| COc1ccc(NC(=O)CN(C)C(=O)c2ccc(NC3CC3)c([N+](=O)[O-])c2)cc1 | -6.5% (inactive) | – |
| O=C(CCS(=O)(=O)c1ccccc1)N(Cc1cccnc1)c1nc2c(F)cccc2s1 | -14.1% (inactive) | – |
| N#Cc1cccc(-c2nc3cnc(N4CCNCC4)nc3n(C3CC3)c2=O)c1 | -8.75% (inactive) | – |
| Cc1sc2ncnc(N3CCC(C(=O)NNC(=O)c4ccc(F)cc4)CC3)c2c1C | – | 20 µM (active) |
| COc1ccc(CCNC(=O)c2ccc(CS(=O)(=O)c3ccc(Br)cc3)o2)cc1OC | – | 31.6 µM (active) |
| c1ccc(Nc2nc(N3CCOCC3)c3ccccc3n2)cc1 | – | 11.2 µM (active) |
| COc1ccccc1Nc1cc(C(=O)NCCCN(C)C2CCCCC2)c2ccccc2n1 | -28.5% (inactive) | – |
| O=C(c1ccc2c(c1)N(Cc1ccccc1)C(=O)c1ccccc1S2(=O)=O)N1CCCC1 | 3.75% (inactive) | – |
| O=P(O)(O)C(O)c1ccc2ccccc2c1 (stereo unspecified) | 1.06% (inactive) | – |
| CCc1ccc2oc(-c3ccc(C)c(NC(=O)/C=C/c4ccco4)c3)nc2c1 | 37.1% (inactive) | – |
| CC(C)(CNC(=O)Cc1ccc(Cl)cc1Cl)N1CCOCC1 | 9.26% (inactive) | – |
| CC=CCn1c(SCCCc2ccccc2)nc2c1c(=O)[nH]c(=O)n2C | -12.5% (inactive) | – |
| CCN1C[C@]2(COC)C(O)C[C@H](OC)[C@@]34C5C[C@]6(O)C(OC)C(O)[C@](OC(C)=O)(C5C6OC(=O)c5ccccc5)C(C(OC)C23)C14 (stereo partly specified) | -3.96% (inactive) | – |
| O=C(c1ccc(F)cc1)C1CCN(CCCCc2ccccc2)CC1 | -8.09% (inactive) | – |
| CN(Cc1ccco1)c1cc(-c2ccccc2C(F)(F)F)ncn1 | 15.7% (inactive) | – |

| Structure (SMILES) | activity change, negative = inhibition | Potency |
| --- | --- | --- |
| Cc1c(Cl)cccc1NC(=O)c1noc2c1CCCC2 | 34.7% (inactive) | – |
| O=C(CSc1nccn1Cc1ccc(F)cc1)NCc1ccccc1 | -2.54% (inactive) | – |
| CCCN(CCC)CCCNC(=O)Cn1cc2c(n1)-c1c(oc(C(=O)N3CCCC3)c1C)CC2 | 5.84% (inactive) | – |
| COc1ccccc1-c1ccc(C(=O)N(C)C(C)c2ccon2)c(N2CCN(c3ccccc3F)CC2)n1 (stereo unspecified) | 5.67% (inactive) | – |
| O=C(O)CC(SCC(=O)Nc1ccc(Br)cc1)C(=O)O (stereo unspecified) | -8.01% (inactive) | – |
| O=C(Nc1ccccc1Cl)N1CCC(CN2CCCCC2)CC1 | 5.93% (inactive) | – |
| Cc1cccc(-n2ncc(C(=O)N3CCC(C)CC3)c2C2CCN(C(=O)OC(C)(C)C)CC2)c1 | -4.72% (inactive) | – |
| COc1ccccc1CNc1ncncc1-c1cccc(NS(C)(=O)=O)c1 | -15.9% (inactive) | – |
| COc1ccc(N)cc1NC(=O)CN1CCOCC1 | -12.5% (inactive) | – |
| Cc1cc(C(=O)COC(=O)c2cccs2)c(C)n1-c1c(C)n(C)n(-c2ccccc2)c1=O | 11.2% (inactive) | – |
| COCCN1CCN(C(=O)c2sc3ncnc(NCC4CCCO4)c3c2C)CC1 (stereo unspecified) | 2.02% (inactive) | – |
| O=S(=O)(NCCc1nnc2ccc(SCc3ccc(Cl)cc3Cl)nn12)c1ccccc1 | -15.5% (inactive) | – |
| Cc1ccccc1C(=O)NCc1nc(-c2ccc(Cl)cc2)no1 | -24.1% (inactive) | – |
| CCn1ccnc1C[C@@H]1COc2ccccc2O1 | 6.47% (inactive) | – |
| O=c1oc2ccccc2cc1-c1cn(-c2ccccc2)c(=S)[nH]1 | – | 12.6 µM (active) |
| CSc1nc(Nc2ccc(F)cc2)cc(-c2ccccc2)n1 | -7.74% (inactive) | – |
| COc1ccc(NC(=O)Cn2c(=O)n(Cc3ccc(C(=O)NCc4ccccc4Cl)cc3)c(=O)c3ccccc32)cc1 | 10.6% (inactive) | – |
| CC1CC(C)CN(C/C=C/c2ccccc2[N+](=O)[O-])C1 (stereo unspecified) | -17.6% (inactive) | – |
| CCc1noc(C)c1C(=O)NCCN1Cc2cc(OC)ccc2OC(CC)C1 (stereo unspecified) | 23% (inactive) | – |
| COc1ccc2c(CN3CCN(S(=O)(=O)c4cccs4)CC3)cc(=O)oc2c1 | – | 39.8 µM (active) |
| Cc1ccc(C(=O)COC(=O)CCCC(=O)NC2CCCCC2)cc1[N+](=O)[O-] | 0.0132% (inactive) | – |
| CCOC(=O)c1c(SCC(=O)Nc2cccc(C)c2C)nc(=O)[nH]c1C | -12.3% (inactive) | – |
| N#Cc1cccc(NC(=O)COC(=O)c2ccccc2C(=O)c2ccc(Cl)c([N+](=O)[O-])c2)c1 | – | 28.2 µM (active) |
| COc1ccccc1-c1cc(C(F)(F)F)nc(S(=O)(=O)CCCC(=O)Nc2cc(C)ccc2O)n1 | -17.4% (inactive) | – |
| O=C(Nc1cccc(F)c1)N1CC[C@@]2(CCCN(C(=O)Oc3ccccc3)C2)C1 | -16.4% (inactive) | – |
| Cc1cnc(C)c(-c2cc(F)c3c(c2)CC(CNC(=O)c2cccc(Cn4cccn4)c2)O3)n1 (stereo unspecified) | -15.7% (inactive) | – |

| Structure (SMILES) | activity change, negative = inhibition | Potency |
| --- | --- | --- |
| Cc1cccn2c(CNCC(C)Oc3cccnc3)c(C(=O)N3CCOCC3)nc12 (stereo unspecified) | – | 4.47 µM (active) |
| Cc1ccc(S(=O)(=O)c2cn(Cc3ccccc3)c3cc(N4CCCC4)c(F)cc3c2=O)c(C)c1 | -5.03% (inactive) | – |
| CCCCCc1c(Cc2ccccc2)ncn1CCc1ccccc1OC | – | 35.5 µM (active) |
| C=CCn1c(SCc2ccccc2)nc2c1c(=O)[nH]c(=O)n2C | 32.2% (inactive) | – |
| COc1ccc(C)cc1NC(=O)CCc1c(C)nn(-c2ccc(N3CCOCC3)nn2)c1C | 13.7% (inactive) | – |
| Cc1ccc(Cn2cc(CCC(=O)NCc3ccc(OC(C)C)cc3)c3ccccc32)cc1 | -4.93% (inactive) | – |
| CN(Cc1ccco1)c1ncncc1-c1ccoc1 | -19.8% (inactive) | – |
| CC(C)CNC(=O)C1CCCN(S(=O)(=O)c2ccc(-n3cnnn3)cc2)C1 (stereo unspecified) | -21.6% (inactive) | – |
| O=C(O)CCn1c(O)c(C=C2N=c3ccccc3=N2)sc1=S | – | 10 µM (active) |
| COc1ccc(C(=O)NCc2ccc(Cl)cc2)cc1S(=O)(=O)N1CCCC1 | 12.2% (inactive) | – |
| O=C(c1csnn1)N1CCC2(CC1)CN(c1ncccn1)C2 | -1.68% (inactive) | – |
| CCN(C(=O)c1sc2cc(OC)ccc2c1Cl)c1ccccc1 | -22.9% (inactive) | – |
| O=C(CSc1ccccc1F)NC1CCS(=O)(=O)C1 (stereo unspecified) | 2.56% (inactive) | – |
| C=CCSSCC=C | -4.9% (inactive) | – |
| O=C(CSc1nc2ccc(Nc3nc(N4CCOCC4)nc(N4CCOCC4)n3)cc2s1)NCc1ccco1 | -6.88% (inactive) | – |
| CN1CCC2(CC1)CCN(S(=O)(=O)c1ccccc1)CC2 | -4.56% (inactive) | – |
| COc1ccc(CN2CCOc3c(cc(-c4ncc(C(F)(F)F)cc4Cl)cc3OCC3CCCO3)C2)c(O)c1 (stereo unspecified) | -12.2% (inactive) | – |
| CCOC(=O)c1c(NC(=O)COc2cc(C)ccc2C(C)C)sc(C)c1C | -6.01% (inactive) | – |
| CN(C)S(=O)(=O)c1ccc(C(=O)NCC(C)(C)N2CCOCC2)cc1 | -12.6% (inactive) | – |
| COc1cc(SC)ccc1C(=O)Nc1nc(C)cs1 | – | 3.16 µM (active) |
| O=C(Nc1cccc(NC(=O)N2CCN(c3ccccc3)CC2)c1)N1CCN(c2ccccc2)CC1 | – | 25.1 µM (active) |
| COCCCN1C(=O)c2ccc(C(=O)Nc3ccc(OC)cc3OC)cc2C1=O | -11.7% (inactive) | – |
| COCCn1c(CN2CCC(Cc3ccccc3)CC2)nc2c1c(=O)n(C)c(=O)n2C | – | 15.8 µM (active) |
